Data on 22 compounds can be found in PubChem BioAssay.

The source made the active and inactive calls. No rule for the calls is given here.

Sequence of Pantothenate synthetase (Mycobacterium tuberculosis (strain ATCC 25618 / H37Rv)) (P9WIL5 whole entry, looked up): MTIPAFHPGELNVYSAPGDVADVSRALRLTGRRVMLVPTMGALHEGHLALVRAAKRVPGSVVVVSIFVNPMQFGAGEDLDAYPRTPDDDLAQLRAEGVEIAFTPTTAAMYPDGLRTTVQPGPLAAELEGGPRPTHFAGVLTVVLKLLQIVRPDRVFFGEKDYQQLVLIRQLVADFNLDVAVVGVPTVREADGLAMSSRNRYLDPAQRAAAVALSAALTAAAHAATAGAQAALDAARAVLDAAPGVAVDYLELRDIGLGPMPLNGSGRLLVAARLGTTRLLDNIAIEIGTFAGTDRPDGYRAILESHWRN

This test has as its target Pantothenate synthetase (Mycobacterium tuberculosis (strain ATCC 25618 / H37Rv)) (UniProt P9WIL5). Briefly: Coupled enzyme confirmation of inhibitors against recombinant Mtb PanC (AID 375).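 Also: 0% = full reaction with vehicle and 100% = no enzyme background.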 Particulars: coupled enzyme assay; at 10 µM, active compounds read high.
In general, inhibition refers to the relative decrease from the control value, in per cent. Turning to `COC(=O)c1ccc(Oc2nc(NC(C)C)nc(N(C)C)n2)cc1`, the inhibition was 1% (inactive).

As to `CN(C(=O)c1ccc2c(=O)n3c(nc2c1)CCCCC3)c1ccccc1`, the inhibition is 4% (inactive).

As for `Cc1cccc(N2C(=O)CC(N3CCN(C(=O)c4ccccc4)CC3)C2=O)c1` (configuration not stated), the inhibition is 5% (inactive).

In the case of `O=C(O)CCn1c(=O)c2ccccc2c2ccccc2c1=O`, the inhibition is 1% (inactive).

Consider `O=C(NCCN1CCOCC1)c1ccc2c(c1)N(Cc1ccccc1)C(=O)CS2`, for which the inhibition was 0% (inactive).

As for `O=C(Cn1cc2c(n1)CCCC2)NCCc1ccccc1`, the inhibition is 0% (inactive).

Turning to `N#Cc1c(-c2ccccc2)nc(N2CCCCCC2)[nH]c1=O`, the inhibition is 0% (inactive).

As to `CCN1CCN(C(=O)c2cc3c(=O)n(C)c4ccccc4c3n2C)CC1`, the inhibition was 0% (inactive).

Take `CC(=O)Nc1cccc(NC(=O)c2oc3ccccc3c2C)c1`: the inhibition is 0% (inactive).

Turning to `Cc1cccc(-c2cc3nc4c(c(N5CCOCC5)n3n2)CCCC4)c1`, the inhibition is 0% (inactive).

With `Cc1ccccc1Nc1cc2ccccc2c(=O)[nH]1`, the inhibition is 2% (inactive).

As to `O=C(OCCN=C1NS(=O)(=O)c2ccccc21)C1CC(=O)N(c2ccc(Cl)cc2)C1` (configuration not stated), the inhibition is 0% (inactive).

Take `Cc1nn(C)cc1NC(=O)CCSc1nc(-c2ccco2)cc(C(F)(F)F)n1`: the inhibition was 0% (inactive).

In the case of `COc1ccc(Nc2nc(Nc3ccc(OC)cc3)nc(-n3[nH]c(=O)c(C)c3C)n2)cc1`, the inhibition is 0% (inactive).

For the compound `COC(=O)C1=C(C)NC2=C(C(=O)CCC2)C1c1coc2ccccc2c1=O` (configuration not stated), the inhibition was 6% (inactive).

On to `COc1ccc(-c2noc(CCN3C(=O)c4ccccc4C3=O)n2)cc1OC`, for which the inhibition was 7% (inactive).

For `O=C(CSc1nnc(Cc2ccccc2)n1C1CCCCC1)N1CCOCC1`, the inhibition is 3% (inactive).

In the case of `CC(=O)NC(Cc1ccc(C)cc1)C(=O)NC1CCN(C(=O)c2cnccn2)CC1` (configuration not stated), the inhibition is 0% (inactive).

For the compound `CC[N+](C)(C)c1cccc(O)c1`, the inhibition is 0% (inactive).

With `CC1=C(C(=O)N2CCCCC2)C2(CCC(C)CC2)OC1=O` (configuration not stated), the inhibition is 12% (inactive).

Turning to `COc1ccc(-c2cc(C(F)(F)F)n3nc(C(=O)N4CCOCC4)nc3n2)cc1`, the inhibition is 8% (inactive).

In the case of `O=C(CSc1nnc(CNC(=O)c2cccs2)o1)Nc1cccc(C(F)(F)F)c1`, the inhibition is 0% (inactive).
